High-throughput results: PubChem, several laboratories
Autophagy HCS: modulators of autophagy | calls only at 10 µM (by protocol) | AID 463193 | actives 0.98% (n = 190,000) | MEF GFP-LC3 puncta imaging; test concentration mostly 10 µM;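 active means percentage of spot-positive cells more than 3 SD above its plate mean, without a fluorescence outlier flag or 80% toxicity; inconclusive means no clear call, values can overlap the other calls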;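 further: spot-positive cell cutoff set from DMSO-treated cells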
L major viab: reduces viability of Leishmania major promastigotes; resazurin fluorescence viability; inhibition, % at 10 µM; actives 9% (n = 200,000); AID 1063; in the data active means inhibition above about 50%;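 further: promastigotes grown with compound for 44 hours at 28 °C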
Insulin prom inh: TRM-6 insulin promoter activity inhibition | TRM-6 cells (human fetal islet line), insulin promoter-eGFP reporter, imaging; reporter expression induced with tamoxifen | inhibition, % at 2 µM | actives 0.9% (n = 130,000);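 active means inhibition above the mean plus 3 SD, with well images judged a real hit on visual review, cut at about 60% in these data, passing the limit was not always enough; inconclusive means inhibition over the cutoff but images rejected on review; inactive means inhibition not above the cutoff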
Insulin prom up: MIN6 insulin promoter up-regulation; MIN6 insulin promoter-GFP reporter, high-content imaging; hits give high values; z-score at 5 µM; actives 0.3% (n = 190,000); AID 1625;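 active means z-score above 3 at 5 µM with at least 500 cells counted in the well; inconclusive means wells under 500 cells, flagged as cytotoxic or low count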
WT yeast gro inh: growth inhibition of WT yeast, mitochondrial fusion screen | mitochondrial fusion phenotypic screen, WT strain | inhibition, % at 10 µM | actives 2.1% (n = 190,000) | AID 1362; in the data active means inhibition above about 58%; tested in S. cerevisiae
Starred values were filed as active, the others as inactive; i = inactive; ? = inconclusive; . = no result shown; + = active, no number. Rows were chosen to be rich in hits. Some 11% of all compounds tested hit in one or more screens of this group.

SMILES | Autophagy HCS | L major viab | Insulin prom inh | Insulin prom up | WT yeast gro inh
O=C(N=Nc1c(O)[nH]c2ccc(Br)cc12)c1ccccc1-n1cccc1 | i | 24 | -117 | -1.4 | 83*
COc1ccc2[nH]c(=O)c(CN(Cc3cccs3)C(=S)NCC3CCCO3)cc2c1 (stereo not given) | . | . | . | 0.18 | .
COc1ccc(C(=O)NC(=S)Nc2ccccc2N2CCCCC2)cc1[N+](=O)[O-] | i | 99* | 11 | -0.66 | 36
Nc1cc(=O)[nH]n1C1CCCCC1 | + | 9 | . | 0.74 | 3
Cc1ccc(O)c(CCc2ccc(O)cc2)n1 | i | -3 | . | -0.45 | -12
COc1ccc(OC)c(CNc2nc3ccccc3n2CCN2CCCCC2)c1 | i | 67* | . | -1.3 | -10
CCCC(=O)NC(=S)Nc1cccc(Cl)c1N1CCCCC1 | i | 9 | -8 | -0.07 | 60*
CCN(CC)CCN(C(=O)CCOc1ccccc1)c1nc2ccc(F)cc2s1 | i | -7 | 22 | 0.2 | 6
COc1ccc(C2Sc3nncn3N2Cc2ccc(C#N)cc2)cc1 (stereo not given) | + | -10 | . | 0.7 | -11
Cc1cc(/C=C(\C#N)c2nc3ccccc3[nH]2)c(C)n1C | i | 39 | 20 | -0.24 | 14
Cc1ccc(CN=Cc2[nH]c3ccc(Br)c(Cl)c3c2O)cc1 | + | 23 | . | . | 64*
CC(C)(C)c1ccc(C(=O)N/N=C2\C3CN4CCN(C3)CC2(c2ccccc2)C4)cc1 | i | -4 | 10 | -0.42 | 98*
O=C1C=CC(=O)N1CCNc1ncc(C(F)(F)F)cc1Cl | i | 2 | -400 | . | 97*
CCc1ccc(NC(=O)CSc2nnc(SCC(=O)Nc3ccc(CC)cc3)n2N)cc1 | i | 9 | -27 | -0.22 | -12
CCOC(=O)C1(Cc2cccc(Cl)c2)CCCN(C(=O)C2CC2)C1 (stereo not given) | i | -1 | . | 1.3 | -2
S=c1nc2ccccc2c2nc(-c3ccccc3)[nH]n12 | i | -1 | 50 | 0.39 | 71*
CCCN1C2CCCC1CC(NC(=O)Nc1cccc(C(C)=O)c1)C2 (stereo not given) | i | -5 | -38 | 0.65 | -5
COc1ccc(-c2oc(NC(=O)c3ccc(C)cc3)c(C#N)c2-c2ccc(OC)cc2)cc1 | i | 24 | -27 | . | 10
O=c1oc2ccccc2cc1-c1nc2c(s1)CCc1ccccc1-2 | + | -3 | . | 1.2 | 0
Cc1cn2c(nc(=O)c3cccnc32)s1 | i | 1 | -37 | 0.14 | 3
Cc1cccc(N2CCN(Cc3nc(-c4cccc(Cl)c4)oc3C)CC2)n1 | i | 12 | . | . | 62*
FC(F)(F)c1ccc(N=Cc2sc(N3CCOCC3)nc2-c2ccccc2)cc1 | i | -10 | . | -0.24 | 4
O=C(COC(=O)C12CC3CC(CC(C3)C1)C2)Nc1ccc([N+](=O)[O-])cc1Cl | i | -5 | 18 | . | 4
CCC1Cc2c(nc(N)c3c(N)nc(N4CCCCC4)c(C#N)c23)O1 (stereo not given) | i | 51* | -120 | -2.6 | -11
O=C(COC(=O)C1CCN(S(=O)(=O)c2ccccc2)CC1)NC(=O)c1ccc(OC(F)F)cc1 | i | 57* | 16 | 0.95 | -10
SMILES | Autophagy HCS | L major viab | Insulin prom inh | Insulin prom up | WT yeast gro inh
Cc1cc(C)c2c(c1)/C(=N\N=c1\sc3ccccc3n1C)C(=O)N2 | . | . | . | -0.01 | .
COc1ccccc1NC(=O)Nc1c(C)nn(C)c1C | i | 4 | . | 0.44 | 0
O=c1cc(/C=C/c2ccccc2)oc2c1ccc1ccccc12 | i | -2 | . | . | 81*
CC(C)CCNC1=CC(=O)CC(c2ccccc2)C1 (stereo not given) | i | 40 | 34 | 1.3 | -8
Cc1ccc(C(=O)Nc2ccc3c4c(cccc24)CC3)cc1[N+](=O)[O-] | i | 60* | . | 1.2 | 8
CCOC(=O)C1(CCCc2ccccc2)CCN(C(=O)Cc2nonc2C)CC1 | i | 21 | . | 0.95 | 14
Cc1ccccc1-c1cc(=O)c2c(O)cccc2o1 | . | . | . | 0.9 | .
CC(=O)Cc1nsc(NC(=O)c2ccc(-c3cccc(Cl)c3)o2)n1 | i | -3 | . | 0.06 | 27
CC(c1nnnn1C(C)(C)C)N(Cc1cccnc1)Cc1ccccc1Cl (stereo not given) | i | 96* | 29 | -0.64 | 17
